The results in this text go back to PubChem BioAssay.

SMILES strings stand for the structures. Calls of active or inactive are those of the source.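 Rule for the calls, unless noted: active = compound raising the membrane signal above positive-control mean plus 3 SD in both repeats, and a primary screen hit; inactive = the rest.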

The target of one assay is Short transient receptor potential channel 6 (Mus musculus) (UniProt Q61143). Description: positive modulators of mouse TRPC6 channel – HEK293 cells, membrane potential dye, duplicate, selectivity assay for TRPC4 potentiator project, confirmation (AID 434952). To be noted: HEK293 TRPC6, membrane potential dye fluorescence, at 10 µM, maximal acetylcholine added after compound; stronger effect = higher value.
Chain of Short transient receptor potential channel 6 (Mus musculus) (Q61143 whole entry, looked up): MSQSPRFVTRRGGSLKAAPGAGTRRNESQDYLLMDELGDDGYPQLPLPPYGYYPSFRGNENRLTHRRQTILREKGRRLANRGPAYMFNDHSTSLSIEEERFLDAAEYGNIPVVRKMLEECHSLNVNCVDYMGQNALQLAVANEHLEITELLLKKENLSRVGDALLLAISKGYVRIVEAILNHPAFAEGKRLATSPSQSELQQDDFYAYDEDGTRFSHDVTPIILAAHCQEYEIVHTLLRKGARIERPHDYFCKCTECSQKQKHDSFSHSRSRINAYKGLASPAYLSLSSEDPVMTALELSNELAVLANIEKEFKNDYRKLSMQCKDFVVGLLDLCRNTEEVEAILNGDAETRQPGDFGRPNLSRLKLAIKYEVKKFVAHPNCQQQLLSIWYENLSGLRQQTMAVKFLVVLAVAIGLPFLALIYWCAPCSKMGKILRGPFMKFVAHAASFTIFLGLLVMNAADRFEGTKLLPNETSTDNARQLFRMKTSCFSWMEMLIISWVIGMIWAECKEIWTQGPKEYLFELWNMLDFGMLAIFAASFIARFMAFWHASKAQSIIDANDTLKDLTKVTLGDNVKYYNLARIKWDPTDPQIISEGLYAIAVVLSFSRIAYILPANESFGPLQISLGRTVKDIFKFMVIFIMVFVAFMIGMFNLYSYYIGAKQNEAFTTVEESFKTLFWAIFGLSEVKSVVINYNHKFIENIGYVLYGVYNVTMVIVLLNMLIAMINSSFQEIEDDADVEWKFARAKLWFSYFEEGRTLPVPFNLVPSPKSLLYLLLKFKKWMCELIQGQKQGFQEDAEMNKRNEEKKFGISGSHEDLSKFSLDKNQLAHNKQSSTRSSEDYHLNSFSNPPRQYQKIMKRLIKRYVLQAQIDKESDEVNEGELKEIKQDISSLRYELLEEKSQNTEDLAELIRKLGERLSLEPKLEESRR
For `Fc1ccc(-c2nnc(CN3CCN(c4ncc(C(F)(F)F)cc4Cl)CC3)o2)cc1`, the result was inactive.
`CCN1CCN(c2ccc(S(=O)(=O)N3CCCCC3)cc2NC(=O)COc2ccccc2)CC1`: the outcome was inactive.
Still for that read-out and setting: in the case of `CC1CC(C)CN(CCCNC(=O)c2nn(C)c3c2CS(=O)(=O)c2ccccc2-3)C1` (stereo not drawn) it was “inactive”.
With `Cc1ccc(/C=N\NC(=O)C2COc3cc4ccccc4cc3O2)o1` (stereo not drawn), the outcome was inactive.
For the compound `Cc1cccc(C)c1OCC(O)CN` (stereo not drawn), the outcome was inactive.
On the same count and under the same terms, in the case of `CCn1cc(CN2CCCC(C(=O)Nc3ccc(-c4nc5ccccc5[nH]4)cc3)C2)c(C)n1` (stereo not drawn) it was “inactive”; in that of `CC(C)(C)c1cc(Cl)ccc1OCCn1ccnc1`, “inactive”; in that of `CC(C)c1ccc(NC(=S)N(C)CCc2ccccn2)cc1`, “inactive”.
Still for that read-out and setting: in the case of `CCCC(=O)NC(C)C(c1cccs1)N1CCN(c2ccccc2)CC1` (stereo not drawn) it was “inactive”; in that of `Cc1ccc2oc(=O)c3cnn(CC(=O)NC4CCN(Cc5ccccc5)CC4)c3c2c1`, “inactive”; in that of `O=C(CCc1ccccc1)NNC(=S)NC(=O)c1ccc(Cl)cc1`, “inactive”.
Consider `C=CCn1c(CCNC(=O)c2ccco2)nc2ccccc21`, for which the result was inactive.
Regarding `Cc1sc2nc(CSc3ccccc3)nc(NCCN(C)C)c2c1C`, the outcome was inactive.
With `O=C(CNS(=O)(=O)c1ccc2ccccc2c1)NCCc1ccccn1`, the result was inactive.
Still for that read-out and setting: in the case of `COc1ccc(-c2cc(C#N)nc(N3CCNCC3)n2)cc1` it was “inactive”; in that of `Cc1ccc(C)c(OCCCCn2ccnc2)c1`, “inactive”.
Same read-out and setting: in the case of `CCCN(CCC)CCNC(=S)Nc1ccc2nc3n(c(=O)c2c1)CCCCC3` it was “inactive”.
Still for that read-out and setting: in the case of `Cc1cccc(NC(=S)NCC(c2cccnc2)N(C)C)c1` (stereo not drawn) it was “inactive”; in that of `COc1ccc(/C=C/CN2CCCC(C(=O)c3ccc(OC)c(F)c3)C2)cc1` (stereo not drawn), “inactive”.
For the compound `Cc1sc2ncnc(NC3CCN(Cc4ccccc4)CC3)c2c1C`, the result was inactive.
On the same count and under the same terms, for `CCCCN(CC)CCNC(=O)c1cc2c(C)nc3ccccc3c2o1` the value was “inactive”.
On the same count and under the same terms, for `O=C(NCCc1ccccn1)c1ccc(OC2CCN(CCc3ccccc3)CC2)cc1` the value was “inactive”; for `Cc1ccccc1NC(=S)NCCc1ccccn1`, “inactive”; for `NCCCn1c(C(=O)c2cc(Cl)c(N)c(Cl)c2)c2ccccc2[n+]1[O-]`, “inactive”.
Still for that read-out and setting: in the case of `COc1ccc(-c2nn(-c3ccccc3)cc2CNCc2cccnc2)c(F)c1` it was “inactive”; in that of `Cc1onc(-c2ccccc2)c1C(=O)NC(=S)NNC(=O)c1ccco1`, “inactive”.
In the case of `COc1ccc(C(CNC(=O)c2ccc(S(=O)(=O)N(C)C)cc2)N(C)C)cc1` (stereo not drawn), the outcome was inactive.
As to `CCN1C(=O)c2cccc3c(S(=O)(=O)Nc4ccccc4OC)ccc1c23`, the result was inactive.
The same measure, in the same setting: in the case of `CCOC(=O)C1CCCN(C(c2ccccn2)c2c(C)[nH]c3ccccc23)C1` (stereo not drawn) it was “inactive”; in that of `COC(=O)c1ccccc1N=Nc1c(N)[nH][nH]c1=O`, “inactive”.
The same measure, in the same setting: in the case of `COc1ccc(C(CNCC(=O)Nc2ccccc2F)N(C)C)cc1` (stereo not drawn) it was “inactive”; in that of `CCOC(=O)C1(CCOc2ccccc2)CCN(Cc2cnc(C)s2)CC1`, “inactive”.
Same read-out and setting: in the case of `O=C(c1sc2ccccc2c1Cl)N(Cc1ccco1)C1CCS(=O)(=O)C1` (stereo not drawn) it was “inactive”; in that of `CCCCN(C)CCCNC(=O)CN1N=C(c2ccc(Cl)cc2)CCC1=O`, “inactive”; in that of `CN(C)CCCN(C(=O)c1ccc(C(=O)c2ccccc2)cc1)c1nc2ccc(F)cc2s1`, “inactive”.
Turning to `CN(CCc1nc2ccc(Cl)cc2[nH]1)Cc1nc(CC2CC2)no1`, the outcome was inactive.
Still for that read-out and setting: in the case of `Fc1ccc(C(c2nnnn2Cc2cccs2)N2CCN(C3CCCCC3)CC2)cc1` (stereo not drawn) it was “inactive”; in that of `COc1ccc(C2Nc3ccccc3C(=O)N2Cc2ccco2)cc1COc1ccc(NC(C)=O)cc1` (stereo not drawn), “inactive”; in that of `O=C(NCCCN1CCN(CCCNC(=O)c2ccc3c(c2)OCO3)CC1)c1ccc2c(c1)OCO2`, “inactive”.

In another assay the target is Short transient receptor potential channel 4 (Mus musculus) (UniProt Q9QUQ5). Description: calcium flux activators in TRPC4/5HT1a cells, counter-screen for TRPC4 activator project, cell-based, second counter screen, HEK293 TRPC4/5HT1a, Fluo-4 (AID 434977;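 active = calcium signal rise above buffer-control mean plus 5 SD in both duplicates, and also a hit in the primary screen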;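 for activation: plate controls were assay buffer for no effect and maximal serotonin response for full effect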). The settings on record: Fluo-4 calcium flux, at 10 µM; stronger effect = higher value.
Regarding `Fc1ccc(-c2nnc(CN3CCN(c4ncc(C(F)(F)F)cc4Cl)CC3)o2)cc1`, the activation was 23.8% (active).
Still for that read-out and setting: for `CCN1CCN(c2ccc(S(=O)(=O)N3CCCCC3)cc2NC(=O)COc2ccccc2)CC1` the value was 16.8% (active).
The same measure, in the same setting: in the case of `CC1CC(C)CN(CCCNC(=O)c2nn(C)c3c2CS(=O)(=O)c2ccccc2-3)C1` (stereo not drawn) it was 43.2% (active).
The same measure, in the same setting: in the case of `Cc1ccc(/C=N\NC(=O)C2COc3cc4ccccc4cc3O2)o1` (stereo not drawn) it was 40.6% (active).
Regarding `Cc1cccc(C)c1OCC(O)CN` (stereo not drawn), the activation is 20.1% (active).
The same measure, in the same setting: for `CCn1cc(CN2CCCC(C(=O)Nc3ccc(-c4nc5ccccc5[nH]4)cc3)C2)c(C)n1` (stereo not drawn) the value was 35.7% (active); for `CC(C)(C)c1cc(Cl)ccc1OCCn1ccnc1`, 17.9% (active); for `CC(C)c1ccc(NC(=S)N(C)CCc2ccccn2)cc1`, 25.6% (active).
Regarding `CCCC(=O)NC(C)C(c1cccs1)N1CCN(c2ccccc2)CC1` (stereo not drawn), the outcome was inactive.
Still for that read-out and setting: in the case of `Cc1ccc2oc(=O)c3cnn(CC(=O)NC4CCN(Cc5ccccc5)CC4)c3c2c1` it was “inactive”.
On to `O=C(CCc1ccccc1)NNC(=S)NC(=O)c1ccc(Cl)cc1`, for which the activation is 66.8% (active).
Turning to `C=CCn1c(CCNC(=O)c2ccco2)nc2ccccc21`, the activation is 55% (active).
Same read-out and setting: for `Cc1sc2nc(CSc3ccccc3)nc(NCCN(C)C)c2c1C` the value was 15.2% (active).
For `O=C(CNS(=O)(=O)c1ccc2ccccc2c1)NCCc1ccccn1`, the outcome was inactive.
Same read-out and setting: for `COc1ccc(-c2cc(C#N)nc(N3CCNCC3)n2)cc1` the value was “inactive”.
`Cc1ccc(C)c(OCCCCn2ccnc2)c1`: the activation was 14.7% (active).
Same read-out and setting: in the case of `CCCN(CCC)CCNC(=S)Nc1ccc2nc3n(c(=O)c2c1)CCCCC3` it was 7.78% (active).
For `Cc1cccc(NC(=S)NCC(c2cccnc2)N(C)C)c1` (stereo not drawn), the outcome was inactive.
On to `COc1ccc(/C=C/CN2CCCC(C(=O)c3ccc(OC)c(F)c3)C2)cc1` (stereo not drawn), for which the outcome was inactive.
As to `Cc1sc2ncnc(NC3CCN(Cc4ccccc4)CC3)c2c1C`, the activation is 145% (active).
Same read-out and setting: in the case of `CCCCN(CC)CCNC(=O)c1cc2c(C)nc3ccccc3c2o1` it was 42.6% (active).
Regarding `O=C(NCCc1ccccn1)c1ccc(OC2CCN(CCc3ccccc3)CC2)cc1`, the result was inactive.
As for `Cc1ccccc1NC(=S)NCCc1ccccn1`, the activation is 56.5% (active).
On the same count and under the same terms, in the case of `NCCCn1c(C(=O)c2cc(Cl)c(N)c(Cl)c2)c2ccccc2[n+]1[O-]` it was 67.1% (active).
Regarding `COc1ccc(-c2nn(-c3ccccc3)cc2CNCc2cccnc2)c(F)c1`, the result was inactive.
For the compound `Cc1onc(-c2ccccc2)c1C(=O)NC(=S)NNC(=O)c1ccco1`, the activation is 51.5% (active).
Consider `COc1ccc(C(CNC(=O)c2ccc(S(=O)(=O)N(C)C)cc2)N(C)C)cc1` (stereo not drawn), for which the result was inactive.
Still for that read-out and setting: in the case of `CCN1C(=O)c2cccc3c(S(=O)(=O)Nc4ccccc4OC)ccc1c23` it was “inactive”.
In the case of `CCOC(=O)C1CCCN(C(c2ccccn2)c2c(C)[nH]c3ccccc23)C1` (stereo not drawn), the activation is 34% (active).
Still for that read-out and setting: in the case of `COC(=O)c1ccccc1N=Nc1c(N)[nH][nH]c1=O` it was 51.2% (active).
Consider `COc1ccc(C(CNCC(=O)Nc2ccccc2F)N(C)C)cc1` (stereo not drawn), for which the result was inactive.
Turning to `CCOC(=O)C1(CCOc2ccccc2)CCN(Cc2cnc(C)s2)CC1`, the activation is 5.79% (active).
On to `O=C(c1sc2ccccc2c1Cl)N(Cc1ccco1)C1CCS(=O)(=O)C1` (stereo not drawn), for which the outcome was inactive.
For the compound `CCCCN(C)CCCNC(=O)CN1N=C(c2ccc(Cl)cc2)CCC1=O`, the activation is 16.6% (active).
Take `CN(C)CCCN(C(=O)c1ccc(C(=O)c2ccccc2)cc1)c1nc2ccc(F)cc2s1`: the result was inactive.
Consider `CN(CCc1nc2ccc(Cl)cc2[nH]1)Cc1nc(CC2CC2)no1`, for which the activation is 23.4% (active).
Regarding `Fc1ccc(C(c2nnnn2Cc2cccs2)N2CCN(C3CCCCC3)CC2)cc1` (stereo not drawn), the activation was 22.7% (active).
Take `COc1ccc(C2Nc3ccccc3C(=O)N2Cc2ccco2)cc1COc1ccc(NC(C)=O)cc1` (stereo not drawn): the result was inactive.
As to `O=C(NCCCN1CCN(CCCNC(=O)c2ccc3c(c2)OCO3)CC1)c1ccc2c(c1)OCO2`, the activation was 37.2% (active).
